What was measured:
Type in all cases: functional
[1] = system: Plasmodium falciparum; assay: GSK_TCMDC: Inhibition of Plasmodium falciparum 3D7 in whole red blood cells, using parasite LDH activity as an index of growth. Test compounds present at 2uM
[2] = system: Plasmodium falciparum; assay: GSK_TCMDC: Inhibition of Plasmodium falciparum Dd2 in whole red blood cells, using parasite LDH activity as an index of growth. Test compounds present at 2uM
[3] = system: HepG2; assay: GSK_TCMDC: Percent inhibition of human HepG2 cell line. Test compounds present at 10uM.

SMILES	Inhibition [1]	Inhibition [2]	Inhibition [3]
COc1cccc2c(NCCNc3ccnc4c(OC)cccc34)ccnc12.Cl	93%	86%	11%
COc1ccc([N+](=O)[O-])cc1N(Cc1ccccc1-c1ccccc1)S(=O)(=O)c1ccc(C(F)(F)F)cc1[N+](=O)[O-]	88%	92%	2%
O=C(Nc1cccc(-c2csc(NC(=O)c3ccc4ccccc4c3)n2)c1)c1ccc2ccccc2c1	89%	35%	3%
CN=C(S)NN=C(C)c1ccccn1	98%	99%	64%
Cl.N=C(N)Nc1cccc(NC(=O)Nc2cccc(NC(=N)N)c2)c1	87%	71%	0%
O=C(Nc1ccc(-c2cccc(-c3nc4cc(F)ccc4[nH]3)c2)cc1)c1cnn2cccnc12	98%	25%	10%
O=C(NCCc1ccccc1F)c1ccc(N2CCN(c3ccncc3)CC2)cn1.O=C(O)C(F)(F)F	93%	18%	8%
Cc1cc(C)cc(CC(=O)N2CCC(n3c(C)nc4ccc(C)cc43)CC2)c1	100%	100%	52%
Oc1cc(NC[C@@H]2CCC[C@@H]2NCc2ccc(Cl)c(Cl)c2)nc2ccccc12	100%	75%	9%
CNC(=O)c1ccccc1Nc1nc(Nc2ccc(C(=O)O)cc2)ncc1Cl.Cl	92%	92%	60%
CC(CN1CCN(C)CC1)C(=O)Nc1cccc(-c2ccc(-c3nc4ccccc4[nH]3)cc2)c1 (stereo unspecified)	95%	38%	2%
O=C(Nc1cccc(CN2CCCN(Cc3cccc(O)c3)CC2)c1)c1ccc2ccccc2c1.O=C(O)C(F)(F)F	97%	42%	21%
O=C(CC1NC(=O)c2ccccc21)Nc1ccc(-c2cccc(-c3nc4cc(C(F)(F)F)ccc4[nH]3)c2)cc1 (stereo unspecified)	95%	36%	69%
O=C(O)C(F)(F)F.c1cc(CNCC2CCCO2)cc(-c2csc(-c3nc4ccccc4[nH]3)c2)c1 (stereo unspecified)	91%	6%	5%
COc1cc(NC(=O)Nc2cccc3ccccc23)c(OC)cc1Cl	97%	71%	0%
c1ccc2[nH]c(CN(Cc3nc4ccccc4[nH]3)Cc3nc4ccccc4[nH]3)nc2c1	81%	86%	39%
COc1cc(CNCCCCCCNCc2cc(OC)cc3ccccc23)c2ccccc2c1.CS(=O)(=O)O	100%	94%	57%
Cc1ccc(O)cc1Nc1ccnc2cc(-c3csc(CN4CCN(C)CC4)n3)ccc12	100%	77%	6%
Cc1c2ccc(N(C)c3ccnc(Nc4ccc5c(c4)nc(NC(C)C)n5C)n3)cc2nn1C.Cl	100%	100%	2%
COc1ccccc1N1CCN(Cc2cc(C(C)C)c(C)cc2O)CC1	97%	98%	7%
Cc1c(S(=O)(=O)Nc2ccc3nccc(N4CC(C)NC(C)C4)c3c2)sc2ccc(Cl)cc12.Cl (stereo unspecified)	92%	0%	0%

SMILES	Inhibition [1]	Inhibition [2]	Inhibition [3]
CN(C)CCNCc1ccc(-c2ccc(-c3nc4cc(F)ccc4[nH]3)cc2)cc1.O=C(O)C(F)(F)F	100%	99%	8%
O=C(NCCCCN1CCC(c2cccc3ccccc23)CC1)c1ccc(-c2ccc(C(F)(F)F)cn2)cc1	91%	36%	31%
CC(C)CC(=O)N(Cc1ccc(-c2ccc(CNC3Cc4ccccc4C3)cc2)cc1)C1CCNCC1.O=C(O)C(F)(F)F	85%	65%	20%
CC(C)N1CCN(C(=O)c2ccc(CNCCCN3CCN(c4cccc(Cl)c4Cl)CC3)o2)CC1.Cl	98%	36%	41%
Cc1cc(=NN=Cc2ccc(F)cc2)c2cc(C(F)(F)F)ccc2[nH]1	100%	99%	2%
CCNc1cc(C(=O)N[C@@H](Cc2ccccc2Cl)[C@H](O)CNC2CCCCC2)cc(N2CCCCS2(=O)=O)c1.Cl	99%	97%	6%
CN1CCCC1CNS(=O)(=O)c1ccc(C(=O)NCC2CC2)cc1.O=C(O)C(F)(F)F (stereo unspecified)	91%	0%	17%
Cc1ccc(C(=O)Nc2cccc(-c3ccc(N4CCN(C)CC4)nn3)c2)cc1[N+](=O)[O-]	99%	40%	32%
CCOc1ccc2nc3cc(NC(=O)c4ccco4)ccc3c(N)c2c1	100%	56%	36%
CCNc1cc(C(=O)N[C@@H](Cc2ccccc2)[C@H](O)CNC(C)(C)CCCC(C)C)cc(N2CCCCS2(=O)=O)c1.O=CO	98%	98%	5%
CC(=O)Nc1ccc(CN2CCC(NC(=O)c3cc(-c4ccc(N(C)C)cc4)cs3)C2)cc1.O=C(O)C(F)(F)F (stereo unspecified)	83%	1%	15%
Clc1ccc(-c2cc3c(NCc4ccncc4)nccc3s2)cc1	98%	8%	26%
ON=C(c1nc2ccccc2[nH]1)c1nc2ccccc2[nH]1	93%	68%	36%
C=CCn1c(SCC(=O)Nc2cc(Cl)ccc2Cl)nc2sc(C)cc2c1=O	97%	96%	8%
COc1cccc(-c2cccc(-c3ccc(NC(=O)c4ccc([N+](=O)[O-])o4)cc3)n2)c1	97%	94%	98%
CC(C)(C)c1ccc(CNC(=O)c2cc(CNC3CCNC3)ccc2O)cc1 (stereo unspecified)	94%	1%	0%
COc1ccc(CN(C)C(=O)CCNS(=O)(=O)c2ccc3c(c2)OCCCO3)cc1F	96%	94%	9%
COc1cc2nc(N3CCC(CNC(=O)c4ccc(-c5ccc(Cl)cc5)cc4)CC3)nc(N)c2cc1OC	100%	100%	99%
O=C(NCc1cccnc1)C(c1cc2ccccc2o1)N1CCN(C(c2ccccc2)c2ccccc2)CC1 (stereo unspecified)	95%	81%	12%
COc1ccc(CC2(c3ccc(F)cc3)N=C(N)N(CCCc3ccccc3)C2=O)cc1.O=C(O)C(F)(F)F (stereo unspecified)	99%	97%	38%
Cc1cccc2nc(-c3cccc(-c4cccc(NC(=O)c5c[nH]cn5)c4)c3)[nH]c12	100%	91%	2%

SMILES	Inhibition [1]	Inhibition [2]	Inhibition [3]
Nc1nc(N)c2c(ccc3c2ccn3Cc2ccccc2)n1	96%	94%	64%
COc1ccc(-c2cc(-c3nc4cc(CN)ccc4[nH]3)c(=O)n(C)c2)cc1OC	85%	56%	0%
Cc1noc(C)c1-c1ccc2c(Nc3ccccc3C(C)(C)C)c(C(=O)NC3CCCC3)cnc2c1.Cl	93%	79%	27%
Cc1c(C(=O)N2CCc3cc4nccc(N5CCN6CCC[C@H]6C5)c4cc32)cnn1-c1ccc(C#N)cc1.Cl	90%	27%	0%
Br.COc1ccc(OC)c2c1CCN(C)C2Cc1cccc2ccccc12 (stereo unspecified)	91%	79%	13%
CC(C)C[C@H](NC(=O)c1ccc(OCCN2CCOCC2)cc1)C(=O)NC(/C=N/N1CCCC1=O)C(C)C (stereo partly specified)	90%	81%	3%
COc1ccc(Nc2ncc3c(-c4cccc(NC(=O)Cc5ccc(O)cc5)c4)c[nH]c3n2)cc1OC	100%	99%	48%
COc1cccc2c(N/N=C/c3ccccc3[N+](=O)[O-])cc(C)nc12	99%	32%	0%
CC(C)N1CCN(C(CN2CCN(CCCOc3ccc4nonc4c3)CC2)c2ccc(F)cc2)CC1.Cl (stereo unspecified)	97%	40%	0%
NC(=O)c1cccc(C(=O)Nc2cccc(-c3cccc(-c4nc5cc(F)ccc5[nH]4)c3)c2)c1	100%	73%	47%
COc1ccc(-c2cccc(CNC3CCN(CC4Cn5c(=O)ccc6ccc(F)c4c65)CC3)c2)cc1.O=C(O)C(F)(F)F (stereo unspecified)	100%	74%	22%
CCCNCc1c(O)ccc2c(CNCCC)c(O)ccc12.Cl	100%	9%	24%
O=c1cc(NCCCNCc2ccc(C(F)(F)F)c(F)c2)[nH]c2ccccc12	93%	26%	5%
Cc1cc(N(C)C)nc(Nc2ccc(NC(=O)c3cccc(F)c3)cc2)n1	100%	62%	0%
COc1ccc(Nc2nc(N/N=C/c3ccc(-c4ccc([N+](=O)[O-])cc4)o3)nc(Nc3ccccc3)n2)cc1	100%	17%	0%
CNC(=O)c1ccc2nc(C3CC3)n(CC3CCN(S(=O)(=O)c4cccc(Cl)c4)CC3)c2c1.O=C(O)C(F)(F)F	100%	100%	0%
CC(C)(C)n1nnnc1C(c1cccnc1)N(Cc1ccccc1)Cc1ccc(Cl)cc1 (stereo unspecified)	96%	17%	0%
Nc1nc(N)c2cc(Sc3ccc4ccccc4c3)ccc2n1	95%	92%	66%
COc1cc(Cc2cnc(N)nc2N)cc(CC(C)O)c1O (stereo unspecified)	93%	2%	0%
O=C(N[C@H](Cc1ccc(Cl)cc1)C(=O)N1CCN(c2ccnc3cc(Cl)ccc23)CC1)[C@H]1Cc2ccccc2CN1.O=C(O)C(F)(F)F	85%	41%	16%

From ChEMBL document CHEMBL1157539, “Thousands of chemical starting points for antimalarial lead identification” (Nature, 2010)
